Legend:
[1] = molecular target: T1, Ephrin type-B receptor 1 (Homo sapiens) (UniProt P54762); conditions: at 10 µM
T1 sequence (whole entry): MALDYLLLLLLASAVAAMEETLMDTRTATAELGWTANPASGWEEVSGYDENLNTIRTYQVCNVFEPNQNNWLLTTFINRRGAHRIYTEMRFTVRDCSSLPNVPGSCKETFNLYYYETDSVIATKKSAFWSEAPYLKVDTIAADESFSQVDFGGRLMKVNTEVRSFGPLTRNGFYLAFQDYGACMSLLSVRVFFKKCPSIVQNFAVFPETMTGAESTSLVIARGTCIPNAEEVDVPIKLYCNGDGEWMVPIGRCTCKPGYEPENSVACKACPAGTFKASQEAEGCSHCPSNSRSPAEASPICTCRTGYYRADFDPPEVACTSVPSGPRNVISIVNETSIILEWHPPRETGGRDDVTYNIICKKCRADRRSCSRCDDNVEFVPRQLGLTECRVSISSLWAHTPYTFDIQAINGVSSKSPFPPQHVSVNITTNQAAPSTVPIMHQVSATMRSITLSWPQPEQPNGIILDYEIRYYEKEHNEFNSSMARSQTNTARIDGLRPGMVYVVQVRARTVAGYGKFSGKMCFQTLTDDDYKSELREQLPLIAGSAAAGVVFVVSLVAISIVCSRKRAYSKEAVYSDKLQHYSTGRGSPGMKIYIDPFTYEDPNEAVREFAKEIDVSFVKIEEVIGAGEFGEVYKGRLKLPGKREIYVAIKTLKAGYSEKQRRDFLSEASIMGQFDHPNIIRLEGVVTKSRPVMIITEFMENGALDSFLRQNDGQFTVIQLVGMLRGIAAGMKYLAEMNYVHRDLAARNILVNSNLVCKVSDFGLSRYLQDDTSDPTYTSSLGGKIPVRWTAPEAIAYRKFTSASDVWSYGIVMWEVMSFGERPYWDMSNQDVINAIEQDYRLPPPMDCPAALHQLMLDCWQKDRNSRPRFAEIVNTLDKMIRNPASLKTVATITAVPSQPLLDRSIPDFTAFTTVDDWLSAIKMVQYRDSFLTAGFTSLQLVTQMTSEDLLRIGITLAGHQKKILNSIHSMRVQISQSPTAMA

[2] = molecular target: T2, Ephrin type-B receptor 2 (Homo sapiens) (UniProt P29323); conditions: at 1 µM
T2 sequence (whole entry): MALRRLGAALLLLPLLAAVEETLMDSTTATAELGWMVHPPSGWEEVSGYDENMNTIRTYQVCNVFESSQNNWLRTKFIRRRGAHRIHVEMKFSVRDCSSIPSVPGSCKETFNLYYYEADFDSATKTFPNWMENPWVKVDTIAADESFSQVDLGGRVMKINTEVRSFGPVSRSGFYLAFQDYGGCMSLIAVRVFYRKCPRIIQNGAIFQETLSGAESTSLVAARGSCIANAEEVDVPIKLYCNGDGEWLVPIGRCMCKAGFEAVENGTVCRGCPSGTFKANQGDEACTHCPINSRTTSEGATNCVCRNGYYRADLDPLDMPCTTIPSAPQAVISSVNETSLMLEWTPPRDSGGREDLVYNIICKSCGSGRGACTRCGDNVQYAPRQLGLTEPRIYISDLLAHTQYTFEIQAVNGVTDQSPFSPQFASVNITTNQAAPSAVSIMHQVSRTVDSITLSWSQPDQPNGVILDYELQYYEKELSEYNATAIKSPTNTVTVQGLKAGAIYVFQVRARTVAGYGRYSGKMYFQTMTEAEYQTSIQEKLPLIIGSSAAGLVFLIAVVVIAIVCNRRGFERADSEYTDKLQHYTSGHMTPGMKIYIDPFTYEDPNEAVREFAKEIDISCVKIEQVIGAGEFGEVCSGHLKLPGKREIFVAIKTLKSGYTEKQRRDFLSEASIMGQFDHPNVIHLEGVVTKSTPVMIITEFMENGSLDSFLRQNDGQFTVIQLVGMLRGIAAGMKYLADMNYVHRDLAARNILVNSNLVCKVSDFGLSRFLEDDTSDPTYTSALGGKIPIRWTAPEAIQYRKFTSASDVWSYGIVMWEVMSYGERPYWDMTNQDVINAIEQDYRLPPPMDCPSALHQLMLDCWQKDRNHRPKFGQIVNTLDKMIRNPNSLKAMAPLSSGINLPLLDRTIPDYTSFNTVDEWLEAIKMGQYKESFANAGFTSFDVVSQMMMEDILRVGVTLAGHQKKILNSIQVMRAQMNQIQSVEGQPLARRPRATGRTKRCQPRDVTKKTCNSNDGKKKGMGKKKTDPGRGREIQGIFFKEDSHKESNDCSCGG

[3] = molecular target: T2, Ephrin type-B receptor 2 (Homo sapiens); conditions: at 10 µM
[4] = molecular target: T3, Ephrin type-B receptor 3 (Homo sapiens) (UniProt P54753); conditions: at 1 µM
T3 sequence (whole entry): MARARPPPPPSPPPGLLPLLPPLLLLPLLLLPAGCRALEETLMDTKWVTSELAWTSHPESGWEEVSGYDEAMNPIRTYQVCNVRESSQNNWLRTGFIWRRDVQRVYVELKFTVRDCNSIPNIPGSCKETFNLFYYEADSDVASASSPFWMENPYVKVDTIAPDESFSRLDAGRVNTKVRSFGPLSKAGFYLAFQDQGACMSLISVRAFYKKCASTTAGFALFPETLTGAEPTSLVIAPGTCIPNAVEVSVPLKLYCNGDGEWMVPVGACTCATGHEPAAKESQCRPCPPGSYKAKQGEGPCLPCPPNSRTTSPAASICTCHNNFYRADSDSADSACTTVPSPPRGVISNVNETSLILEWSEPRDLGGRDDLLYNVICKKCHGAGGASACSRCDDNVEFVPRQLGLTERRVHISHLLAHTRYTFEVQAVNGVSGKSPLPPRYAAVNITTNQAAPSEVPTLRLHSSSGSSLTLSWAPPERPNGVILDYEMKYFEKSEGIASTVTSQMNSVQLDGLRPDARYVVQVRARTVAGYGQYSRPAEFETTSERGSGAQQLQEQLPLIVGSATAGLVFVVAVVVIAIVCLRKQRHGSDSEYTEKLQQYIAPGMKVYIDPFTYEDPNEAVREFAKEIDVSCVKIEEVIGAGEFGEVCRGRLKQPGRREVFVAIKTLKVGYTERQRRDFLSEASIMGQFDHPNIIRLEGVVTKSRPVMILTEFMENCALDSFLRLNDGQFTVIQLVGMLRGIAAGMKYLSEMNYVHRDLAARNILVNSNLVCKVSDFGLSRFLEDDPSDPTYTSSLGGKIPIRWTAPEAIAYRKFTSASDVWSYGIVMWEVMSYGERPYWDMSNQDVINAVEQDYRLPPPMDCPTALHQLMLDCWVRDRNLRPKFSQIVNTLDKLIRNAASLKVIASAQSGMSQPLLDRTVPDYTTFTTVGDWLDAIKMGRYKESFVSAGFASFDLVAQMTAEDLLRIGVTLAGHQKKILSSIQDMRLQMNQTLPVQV

[5] = molecular target: T3, Ephrin type-B receptor 3 (Homo sapiens); conditions: at 10 µM
[6] = molecular target: T4, Ephrin type-B receptor 4 (Homo sapiens) (UniProt P54760); conditions: at 1 µM
T4 sequence (whole entry): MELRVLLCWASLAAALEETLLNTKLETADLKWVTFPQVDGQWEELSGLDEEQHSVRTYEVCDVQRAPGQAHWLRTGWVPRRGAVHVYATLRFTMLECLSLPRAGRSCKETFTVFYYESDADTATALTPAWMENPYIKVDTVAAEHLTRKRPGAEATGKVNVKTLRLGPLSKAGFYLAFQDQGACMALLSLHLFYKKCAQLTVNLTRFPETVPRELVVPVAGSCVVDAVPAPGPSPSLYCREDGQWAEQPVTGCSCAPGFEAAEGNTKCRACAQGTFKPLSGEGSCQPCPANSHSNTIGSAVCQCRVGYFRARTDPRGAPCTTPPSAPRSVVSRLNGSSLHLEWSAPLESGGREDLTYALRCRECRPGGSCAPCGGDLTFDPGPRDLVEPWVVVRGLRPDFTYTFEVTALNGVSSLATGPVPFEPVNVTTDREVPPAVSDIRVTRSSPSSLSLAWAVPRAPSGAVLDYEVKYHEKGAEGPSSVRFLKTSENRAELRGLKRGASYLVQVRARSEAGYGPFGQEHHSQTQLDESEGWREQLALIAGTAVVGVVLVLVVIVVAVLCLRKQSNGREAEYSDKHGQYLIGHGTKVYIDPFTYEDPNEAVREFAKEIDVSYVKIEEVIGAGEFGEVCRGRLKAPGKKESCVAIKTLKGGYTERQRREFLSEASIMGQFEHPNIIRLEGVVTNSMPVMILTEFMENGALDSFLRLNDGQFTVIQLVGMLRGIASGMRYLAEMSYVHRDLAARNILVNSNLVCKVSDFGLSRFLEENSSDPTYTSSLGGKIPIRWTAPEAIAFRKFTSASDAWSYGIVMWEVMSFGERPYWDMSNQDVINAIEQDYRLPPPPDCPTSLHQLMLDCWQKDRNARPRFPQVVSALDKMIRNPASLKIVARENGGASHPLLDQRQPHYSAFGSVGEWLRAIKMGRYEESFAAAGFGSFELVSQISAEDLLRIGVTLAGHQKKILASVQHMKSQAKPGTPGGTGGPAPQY

[7] = molecular target: T4, Ephrin type-B receptor 4 (Homo sapiens); conditions: at 10 µM
[8] = molecular target: Receptor tyrosine-protein kinase erbB-4 (Homo sapiens) (UniProt Q15303); conditions: at 1 µM
[9] = molecular target: Receptor tyrosine-protein kinase erbB-4 (Homo sapiens) (UniProt Q15303); conditions: at 10 µM
[10] = molecular target: Focal adhesion kinase 1 (Homo sapiens) (UniProt Q05397); conditions: at 1 µM
Chain of Focal adhesion kinase 1 (Homo sapiens) (Q05397 2-1052 limits assumed): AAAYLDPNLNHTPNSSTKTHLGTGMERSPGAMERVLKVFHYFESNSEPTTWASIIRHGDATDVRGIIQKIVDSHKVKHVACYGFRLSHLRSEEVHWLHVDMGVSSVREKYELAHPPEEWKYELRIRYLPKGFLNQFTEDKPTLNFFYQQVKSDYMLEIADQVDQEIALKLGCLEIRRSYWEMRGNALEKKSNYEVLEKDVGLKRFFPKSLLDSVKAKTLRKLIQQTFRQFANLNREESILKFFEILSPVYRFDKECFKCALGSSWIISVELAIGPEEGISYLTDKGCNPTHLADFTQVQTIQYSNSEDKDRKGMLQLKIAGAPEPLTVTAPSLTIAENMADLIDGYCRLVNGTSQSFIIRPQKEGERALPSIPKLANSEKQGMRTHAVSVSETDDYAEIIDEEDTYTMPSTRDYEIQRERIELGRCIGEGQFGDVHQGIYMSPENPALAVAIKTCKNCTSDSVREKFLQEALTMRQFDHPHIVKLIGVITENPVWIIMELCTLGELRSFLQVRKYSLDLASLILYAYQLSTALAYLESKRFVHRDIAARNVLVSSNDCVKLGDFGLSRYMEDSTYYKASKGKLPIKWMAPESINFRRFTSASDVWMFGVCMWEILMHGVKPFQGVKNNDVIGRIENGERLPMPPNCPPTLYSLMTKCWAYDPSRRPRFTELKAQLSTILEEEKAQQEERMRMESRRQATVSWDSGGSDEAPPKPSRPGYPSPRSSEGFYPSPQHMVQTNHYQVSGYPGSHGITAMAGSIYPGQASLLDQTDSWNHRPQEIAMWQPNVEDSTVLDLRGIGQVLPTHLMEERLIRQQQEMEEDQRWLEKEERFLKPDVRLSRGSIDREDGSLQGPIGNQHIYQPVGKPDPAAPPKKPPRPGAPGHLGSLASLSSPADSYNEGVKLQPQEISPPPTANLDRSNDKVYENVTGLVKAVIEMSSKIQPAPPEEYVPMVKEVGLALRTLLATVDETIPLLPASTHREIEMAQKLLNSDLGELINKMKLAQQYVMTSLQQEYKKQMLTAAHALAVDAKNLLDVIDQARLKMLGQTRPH

Chain of Receptor tyrosine-protein kinase erbB-4 (Homo sapiens) (Q15303 whole entry): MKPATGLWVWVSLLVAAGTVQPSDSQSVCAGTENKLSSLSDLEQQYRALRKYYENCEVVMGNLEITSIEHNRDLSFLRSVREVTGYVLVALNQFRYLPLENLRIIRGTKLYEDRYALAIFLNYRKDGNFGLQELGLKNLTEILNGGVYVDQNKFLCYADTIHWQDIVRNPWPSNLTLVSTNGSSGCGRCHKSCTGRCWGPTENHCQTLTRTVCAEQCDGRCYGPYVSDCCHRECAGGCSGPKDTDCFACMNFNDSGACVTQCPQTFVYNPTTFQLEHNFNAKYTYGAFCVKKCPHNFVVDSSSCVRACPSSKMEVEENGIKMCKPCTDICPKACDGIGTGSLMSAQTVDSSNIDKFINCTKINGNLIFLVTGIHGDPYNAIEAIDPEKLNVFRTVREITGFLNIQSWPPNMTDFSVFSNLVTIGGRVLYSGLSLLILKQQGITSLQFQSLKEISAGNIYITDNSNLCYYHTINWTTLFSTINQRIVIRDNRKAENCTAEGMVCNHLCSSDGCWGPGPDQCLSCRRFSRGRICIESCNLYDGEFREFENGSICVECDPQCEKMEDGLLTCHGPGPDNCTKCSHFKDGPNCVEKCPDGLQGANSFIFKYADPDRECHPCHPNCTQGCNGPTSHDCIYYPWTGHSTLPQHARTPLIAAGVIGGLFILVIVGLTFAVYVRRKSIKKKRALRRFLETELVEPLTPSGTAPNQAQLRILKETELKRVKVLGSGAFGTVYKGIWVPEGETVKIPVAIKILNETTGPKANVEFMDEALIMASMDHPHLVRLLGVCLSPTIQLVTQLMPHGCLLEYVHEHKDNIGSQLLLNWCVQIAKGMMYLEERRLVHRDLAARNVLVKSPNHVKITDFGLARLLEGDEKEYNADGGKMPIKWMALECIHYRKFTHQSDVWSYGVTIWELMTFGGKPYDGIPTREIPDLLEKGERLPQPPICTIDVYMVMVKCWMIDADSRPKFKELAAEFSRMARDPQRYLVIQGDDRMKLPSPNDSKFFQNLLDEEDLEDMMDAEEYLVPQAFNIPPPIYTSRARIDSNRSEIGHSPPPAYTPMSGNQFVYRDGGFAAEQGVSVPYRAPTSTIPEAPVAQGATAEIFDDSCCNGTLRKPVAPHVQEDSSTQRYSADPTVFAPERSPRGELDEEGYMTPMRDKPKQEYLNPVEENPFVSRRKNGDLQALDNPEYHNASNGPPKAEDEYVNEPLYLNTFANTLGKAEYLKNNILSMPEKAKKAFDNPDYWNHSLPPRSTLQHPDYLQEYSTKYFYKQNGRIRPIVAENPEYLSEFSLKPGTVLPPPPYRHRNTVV

O=C1c2ccccc2-[n+]2ccc3c([nH]c4ccccc43)c21
residual activity [1]: 85%
residual activity [2]: 114%
residual activity [3]: 116%
residual activity [4]: 100% (inactive)
residual activity [5]: 96%
residual activity [6]: 92%
residual activity [7]: 84%
residual activity [8]: 69%
residual activity [9]: 67%
residual activity [10]: 95%
